# High-throughput results (PubChem BioAssay)
# Shown are actives, neighbours in structure and some others; about 19% of the full set was active somewhere.
# MARV entry inh: Marburg virus entry inhibition | Marburg virus pseudotyped entry inhibition, cell reporter | Potency, µM (titrated, usually from 37.8 µM), without a hit: at the highest dose activity change, negative = inhibition, actives largely listed as inhibitors | 1.8% of 300,000 active | AID 540276; calls by dose curve; tested in HEK293 cells; note: potency is the fitted concentration of half-maximal effect; % is set by controls: 0 for no effect and ±100 for the full control effect
# CHX counter: counter-screen hit for Shiga toxin inhibitors, cycloheximide | cell reporter, cycloheximide protein synthesis inhibition counterscreen | max response, % | 12% of 300,000 active | AID 2314; in the data active = max response mostly above about 13%, no sharp cut-off; inactive = mostly below about 14%; note: read at 38.3 µM for the half of the compounds with a filed dose; 0% is about no effect
# Lassa entry inh: blocks Lassa virus binding to or entry into cells | Lassa virus pseudotype entry inhibition, cell reporter | 1.2% of 300,000 active | AID 540256 | Potency, µM (top dose mostly 37.9 µM), for inactives: top-dose activity change, negative = inhibition, usual class: inhibitors; calls by dose curve; tested in HEK293 cells; note: potency is the fitted concentration of half-maximal effect; % is set by controls: 0 for no effect and ±100 for the full control effect; nearly all actives have a fitted effect of over 50% in size
# Pf growth 48h: inhibits P. falciparum growth in the first generation, 48 h; P. falciparum luciferase growth in erythrocytes, 48 h; Potency, µM (doses to about 28.7 µM), without a hit: at the top dose activity change, negative = inhibition, most hits filed as inhibitors; 5.9% of 310,000 active; AID 504832; note: potency is the fitted concentration of half-maximal effect; % is set by controls: 0 for no effect and ±100 for the full control effect
#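 Luciferase-expressing P. falciparum in infected erythrocytes (2% hematocrit, 0.1% parasitemia final) in RPMI 1640/0.5% Albumax were exposed to compound for 48 hours at 37 C, 5% CO2; growth read as luminescence.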
# Pf growth 96h: inhibits malaria parasite growth, 96 h. P. falciparum luciferase reporter growth, 96 h. Potency, µM (highest dose often 28.7 µM), without a hit: at the top dose activity change, negative = inhibition, most hits filed as inhibitors. 6.9% of 320,000 active. AID 504834; note: potency is the fitted concentration of half-maximal effect; % is set by controls: 0 for no effect and ±100 for the full control effect
#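 Cell-based qHTS: luciferase-tagged P. falciparum in erythrocytes (2% hematocrit, 0.05% parasitemia final) incubated with compounds for 96 hours, 37 C, 5% CO2; luciferase detection reagent then added and luminescence measured.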
# Shiga inhibitor: Shiga toxin inhibition | inhibition, % at 38.7 µM | 9.2% of 290,000 active | Vero cells, Shiga toxin protein synthesis inhibition reporter; in the data active = inhibition mostly above about 28%, no sharp cut-off; inactive = mostly below about 43%; note: 0% is about no effect
# An asterisk follows results filed as active; ? = inconclusive; . = not tested or not shown; + = active, no number; ! = not active in a repeat; [ ] = another dose, or the depositor's remark. Unless noted, calls come from the whole dose curve; as a rule, active = well fitted inhibition curve with a large enough effect; inconclusive = small, poorly fitted or top-dose-only effect, or another doubt; inactive = no such curve, though single readings can be large or run the other way.
SMILES,MARV entry inh,CHX counter,Lassa entry inh,Pf growth 48h,Pf growth 96h,Shiga inhibitor
CCc1ccc(-c2nc(CS(=O)CC(=O)NCCc3ccccc3)c(C)o2)cc1 (stereo not drawn),.,21*,.,22%,?,43
N#Cc1c(NC(=O)c2cc([N+](=O)[O-])ccc2N2CCOCC2)sc2c1CCCC2,4%,30*,21%,?,?,+
COc1ccc(N(CN2C(=O)c3ccccc3C2=O)C(=O)C(C)C)cc1,8%,21*,4%,-15%,?,12
CSCC[C@H](NC(=O)OC(C)(C)C)C(=O)N/N=C/c1cccc2cccnc12,?,1,?,-9%,-25%,-7
CSCCCNC(=O)c1ccc(OC2CCN(CCc3ccccc3)CC2)cc1,.,31*,.,?,13µM*,93*
COc1cccc(C(=O)COC(=O)c2cccs2)c1,.,38*,.,33%,-13%,76*
Cc1ccc(S(=O)(=O)NN=C2C3CC4CC(C3)CC2C4)cc1,-4%,.,12%,1%,10%,.
CCN(c1ccccc1)S(=O)(=O)c1ccc(C(=O)Nc2c(C)n(C)n(-c3ccccc3)c2=O)cc1,6%[46.1 µM],.,0%[46.1 µM],.,.,.
NS(=O)(=O)c1ccc(CCNC(=S)Nc2ccc(F)cc2)cc1,-8%[46.1 µM],-2,2%[46.1 µM],-3%,-12%,-13
COc1cc(C(=O)Nc2ccc(S(=O)(=O)N3CCCCC3C)cc2)cc(OC)c1OC (stereo not drawn),-15%,-4,-19%,8.3µM*,?,8
CC(Cc1cccs1)NC(=O)Nc1ccc(Cl)cc1 (stereo not drawn),11%,29*,-8%,96%,.,88*
CCc1ccc(N(CC(=O)NCc2ccco2)C(=O)CCC(=O)Nc2ccccn2)cc1,-9%[46.1 µM],8,-8%,0%,-5%,31
O=C(CN1CCCCC1)Nc1cccc2c1OCO2,16%,-6,24%,0%,.,-15
COc1cc(OC)c(C(=O)OC(C)C(=O)Nc2cccc(C(F)(F)F)c2)cc1OC (stereo not drawn),?,-3,-4%,?,9.3µM*,-9
Cc1ccc(C(C)(C)C)c(OCCOCCN2CCCC2)c1,12µM*,-6,?,-29%,?,17
COc1cc(Cl)c(C)cc1NC(=O)CNC(C)c1ccccc1OC (stereo not drawn),?,0,?,-12%,9.3µM*,-10
O=C(c1ccc2c(c1)N(Cc1cccc(F)c1)C(=O)c1ccccc1S2)N1CCC2(CC1)OCCO2,.,.,-12%[46.1 µM],.,.,.
CC(C)(C)c1cc(-n2ccnc2)n2ncc(-c3ccc(Cl)cc3)c2n1,?,40*,-3%,80%,56%,59*
O=C(Cn1c(=S)[nH]c2ccccc2c1=O)N1CCC2(CC1)OCCO2,1%,-3,1%,9%,40%,13
Cc1cccc(N(C(=O)Cn2nnc(-c3ccccc3F)n2)C(C(=O)NC(C)(C)C)c2ccncc2)c1 (stereo not drawn),-26%[46.1 µM],-2,-1%[46.1 µM],17%,10%,-8
CCCCOc1c(Cl)cc(CNC(C)(C)CO)cc1OCC,?,-4,-30%,?,14%,-10
COc1ccc(-c2cc(-c3ccccc3)nc3ncnn23)cc1,.,-5,.,14%,?,19
COc1ccc(C2C(C(=O)Nc3ccccc3)=C(C)Nc3nc(CCCO)nn32)cc1 (stereo not drawn),?,-4,18%,-33%,13µM*,-14
C=Cc1ccc(CSc2nc(-c3ccc(OC)cc3)nc3c2Cc2c(CO)cnc(C)c2O3)cc1,.,.,-5%[46.1 µM],.,.,.
C=C[C@]1(C)C[C@H]1[C@H](NP(=O)(c1ccccc1)c1ccccc1)c1ccccc1,-1%,-3,3%,-17%,?,15
SMILES,MARV entry inh,CHX counter,Lassa entry inh,Pf growth 48h,Pf growth 96h,Shiga inhibitor
O=C(Nc1cccc(Br)c1)c1cccc(OC(=S)N2CCOCC2)c1,?,41*,?,?,27%,44*
O=C(/C=C/c1ccccc1Cl)NCCc1ccc(F)cc1,?,24*,4%,4.7µM*,?,93*
COc1ccccc1C(C)NCC(=O)Nc1c(F)cccc1F (stereo not drawn),3%[46.1 µM],8,6%,-10%,-11%,34
O=C(Nc1ccccc1)N1CCSc2cc(Cl)ccc21,?,4,13%,3%,?,27
COc1ccc(NC(=O)Nc2ccc(F)cc2F)cc1,?,38*,?,160%,-15%[5.75 µM],68*
CC(C)(C)NC(=O)C(c1ccc(F)cc1)N(Cc1ccco1)C(=O)Cn1nnc(-c2cccs2)n1 (stereo not drawn),-5%,3,0%,5.9µM*,?,9
NC1=NC[C@H](Cc2ccc(O)cc2)N1CCc1cc(C(F)(F)F)cc(C(F)(F)F)c1,.,19*,.,5.2µM*,2.1µM*,16
CCOC(=O)CC1(C)NC(C(=O)O)C(C)(C)S1 (stereo not drawn),18%,.,9%,.,.,.
O=C(N/N=C/c1ccc(-c2cccc(C(F)(F)F)c2)o1)c1ccccc1Br,5%,11*,?,1%,71%,74*
COc1ccc2[nH]c3ccccc3c2c1,?,32*,15%,9%,.,58
CN1CCN(C(c2cccc(C(F)(F)F)c2)c2nnnn2Cc2ccccc2)CC1 (stereo not drawn),15µM*,-4,?,?,-7%,-6
O=C(N/N=C/c1c(O)n(-c2ccccc2)c(=S)[nH]c1=O)c1ccccc1,?,40*,4%,24%,36%,60*
COc1cc(N)c2ncccc2c1Br,-10%[46.1 µM],.,25%[46.1 µM],.,.,.
CC(C)(C)c1ccc(/C=N/NC(=O)c2ccccn2)cc1,3.2µM*,38*,?,159%,?,42*
Cc1ccc(NC(=O)CSCc2cnn(-c3ccccc3)c2-n2cccc2)c(C)c1,-19%[46.1 µM],.,.,.,.,.
CCOC(=O)COc1ncn(-c2ccccc2)n1,8%,-1,0%,.,?,-6
O=C(CSc1nc2ccccc2[nH]1)Nc1nc(-c2cccc(Br)c2)cs1,11%,11,13%,-29%,?,-2
Cc1cc[n+](CC(=O)Nc2nc3ccccc3s2)cc1,?,6,1%[46.1 µM],15%,?,3
NCCCC[C@H]1CN=C(N)N1CCC12CC3CC(CC(C3)C1)C2,.,-1,.,9.3µM*,3.7µM*,21
CCOC(=O)c1cnc2c(ccc3ccccc32)c1Nc1cccc(C(F)(F)F)c1,.,.,13%[46.1 µM],.,.,.
Cc1ccc(Cc2c(C)nc3nc(SCC(=O)N4CCC5(CC4)OCCO5)nn3c2C)cc1,3%[46.1 µM],-6,1%,-14%,18%,-26
COc1ccc(NC(=O)Cc2c(C(=O)O)n(C)c3ccccc23)cc1OC,?,-1,12%,-4%,64%[1.15 µM],-20
